Laboratory results published in PubChem BioAssay (EPA / NIEHS).
Several values for one entry are separate records, joined by “and”; a condition that tells them apart may be missing. Identical values can stand only once. Inconclusive results are not listed. A structure can be active in one record and inactive in another. Activity calls are given as the source filed them. How the source made its calls, unless noted: active means hit-call score of the fitted dose curve at least 0.9, where 1 is the maximum; inactive means score below 0.9.

How the values were obtained:
[1] = CCTE_Shafer_MEA_dev_network_spike_peak: CCTE's Neural Network Formation Assay for Mean Number of Electrodes in Network Spike, Shafer Lab (AID 2284049);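 further: fitted for loss of signal meaning fewer electrodes in network spikes than DMSO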
Method in brief: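 Continuous 12-day exposure of rat cortical cultures, starting at plating, on MEA plates. Endpoint: electrodes participating in network-spike peaks, AUC across DIV 5–12, DMSO as negative control.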

[2] = CCTE_Shafer_MEA_dev_spike_duration_mean: CCTE's Neural Network Formation Assay for Mean Spike Duration, Shafer Lab (AID 2284051);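 further: mean network spike duration pooled as area under curve over DIV 5 to 12 recordings; potency for a decrease in mean network spike duration versus DMSO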
Method in brief: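 Readout is the average length of network spikes, clustered firing across electrodes, summed over DIV 5, 7, 9 and 12 as area under the curve. Neurons from rat cortex developed networks on MEA plates under continuous 12-day exposure.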

[3] = CCTE_Shafer_MEA_dev_network_spike_duration_std: CCTE's Neural Network Formation Assay for Standard Deviation of Network Spike Duration, Shafer Lab (AID 2284052);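 further: area under curve of spike duration SD across recording days 5 to 12; hits are decreases in network spike duration SD versus DMSO vehicle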
Method in brief: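 Read-out is the trapezoidal area-under-the-curve across recordings made on days 5, 7, 9 and 12, fitted in the negative direction against DMSO baseline. Neurons were primary rat cortical cells treated from day 0, with treatment renewed at each feed.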

[4] = CCTE_Shafer_MEA_dev_per_network_spike_spike_number_mean: CCTE's Neural Network Formation Assay for Mean Number of Spikes in a Network Spike, Shafer Lab (AID 2284053);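 further: fitted as decrease in spikes per network spike relative to DMSO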
Method in brief: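 Continuous twelve-day exposure of developing rat cortical networks grown over 16 microelectrodes per well; spontaneous firing is captured at four time points, and the per-network-spike spike number is integrated over development by trapezoidal AUC.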

[5] = UKN5_HCS_SBAD2_cell_viability: Viability Assessment in the University of Konstanz (UKN) Leist Lab Neurite Outgrowth Assay in human iPSC-derived immature Dorsal Root Ganglia Neurons (UKN5) (AID 2284056)
Method in brief: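 iPSC-derived immature peripheral neurons (SBAD2) seeded on Matrigel with CHIR99021, SU5402 and DAPT, dosed 1 h later for 24 h. Viability from Hoechst H-33342 and calcein-AM live staining, high-content imaging; bidirectional fit versus DMSO.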

[6] = CCTE_Shafer_MEA_dev_LDH: CCTE's Lactate Dehydrogenase Assay for Cytotoxicity in the Neural Network Formation Assay, Shafer Lab (AID 2284068; active means hit-call score of the fitted dose curve at least 0.9, where 1 is the maximum;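 further: exposure for twelve days from plating with re-dosing on DIV 5 and 9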)
Method in brief: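 Cytotoxicity companion to network-formation recordings: rat cortical neurons received compound over 12 days of development, re-dosed at DIV 5 and 9 feeds. Viability was inferred from LDH enzyme activity relative to DMSO.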

[7] = UKN5_HCS_SBAD2_neurite_outgrowth: University of Konstanz (UKN) Leist Lab Neurite Outgrowth Assay in human iPSC-derived immature Dorsal Root Ganglia Neurons (UKN5) (AID 2284070); conditions: actives raise or lower the signal
Method in brief: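 Thaw, seed on Matrigel (100.000 cells/cm2), dose 1 h later; at 23 h live-stain with H-33342 and calcein-AM for 60 min; image at 24 h. Neurite area fitted bidirectionally vs DMSO.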

[8] = CCTE_Shafer_MEA_dev_AB: CCTE's Alamar Blue Assay for Cytotoxicity in the Neural Network Formation Assay, Shafer Lab (AID 2284083; active means hit-call score of the fitted dose curve at least 0.9, where 1 is the maximum;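 further: resazurin reduction fluorescence as viability of cultured neurons; twelve days of exposure from plating with re-dosing on DIV 5 and 9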)
Method in brief: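 Fluorescent resazurin reduction serves as the viability read-out, with DMSO as negative control and baseline. Cells were primary rat cortical neurons grown on MEA plates and dosed from day 0 to day 12, treatment renewed on DIV 5 and 9.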

[9] = CCTE_Shafer_MEA_dev_mutual_information_norm: CCTE's Neural Network Formation Assay for Mutual Information Normalization, Shafer Lab (AID 2284091);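 further: mutual information between electrodes summarised as area under curve across four recording days; potency is for a decrease in mutual information relative to DMSO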
Method in brief: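 Exposure of primary rat cortical neurons began at plating and ran to DIV 12, with full media and treatment renewal after DIV 5 and 9 recordings. Mutual information AUC (DIV 5–12) was analysed for loss versus DMSO.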

[10] = CCTE_Shafer_MEA_dev_correlation_coefficient_mean: CCTE's Neural Network Formation Assay for Mean Correlation Coefficient, Shafer Lab (AID 2284093);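 further: well mean pairwise spike train correlation integrated as AUC over recording days 5 to 12; potency fitted for loss of correlation relative to DMSO vehicle wells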
Method in brief: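 Read-out: well-mean correlation coefficient of spike trains between electrode pairs, collapsed over four recording days as trapezoidal area-under-the-curve. Developing rat cortical neuron networks grown on MEAs received test chemical continuously from plating.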

[11] = UKN2_HCS_IMR90_neural_migration: University of Konstanz (UKN) Leist Lab Neural Crest Cell Migration Assay in human induced IMR90 Pluripotent Stem Cells (UKN2) (AID 2284204); conditions: actives raise or lower the signal
Method in brief: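 Using a 96-well stopper format with PLO/laminin/fibronectin coating, neural crest cells from iPSC migrate in cytokine-supplemented N2-S medium; after 24 h, chemicals are applied for a further 24 h, then cells are imaged after dye staining.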

[12] = UKN4_HCS_LUHMES_neurite_outgrowth: University of Konstanz (UKN) Leist Lab Neurite Outgrowth Assay in human LUHMES cells (UKN4) (AID 2284206); conditions: actives raise or lower the signal
Method in brief: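 Human LUHMES cells were differentiated for two days, replated and treated with chemicals for 24 h. Neurite outgrowth was quantified as calcein-stained neurite area by HCS imaging, fitted bidirectionally relative to DMSO.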

[13] = IUF_NPC1b_proliferation_BrdU_72hr: Leibniz Research Institute for Environmental Medicine (IUF) 72-hour Neural Progenitor Cell Bromodeoxyuridine (BrdU) Proliferation Assay (NPC1b) (AID 2284207)
Method in brief: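 Neural progenitor spheres of human fetal origin are treated for three days; BrdU added for the last 16 h is quantified by luminescence ELISA, with DMSO as baseline and EGF/FGF omission as positive control.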

[14] = IUF_NPC1a_proliferation_area_72hr: Leibniz Research Institute for Environmental Medicine (IUF) 72-hour Neural Progenitor Cell Proliferation Area Assay (NPC1a) (AID 2284208)
Method in brief: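 Read-out: increase in sphere area over 72 h by automated phase-contrast imaging, fitted in positive direction versus DMSO baseline. One hNPC sphere (0.25-0.35 mm) per well in EGF/FGF medium; growth-factor withdrawal served as positive control.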

[15] = IUF_NPC1_viability_72hr: Viability Assessment at 72 hours in the Leibniz Research Institute for Environmental Medicine (IUF) Neural Progenitor Cell Proliferation Assay (NPC1) (AID 2284209)
Method in brief: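 Spheres of primary human neural progenitors were plated singly in proliferation medium and treated for 72 h. Mitochondrial reduction of resazurin was then measured by fluorescence and analysed against DMSO controls.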

[16] = CCTE_Mundy_HCI_Cortical_Synap_Neur_Matur_NeuriteSpotCountPerNeuriteLength: CCTE's Synaptogenesis and Neurite Maturation Assay in rat cortical cells for Neurite Spot Count per Neurite Length, Mundy Lab (AID 2284210)
Method in brief: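 Neurite-associated synapse density (synaptophysin puncta per unit neurite length) is measured by fluorescence high-content imaging in rat cortical cultures treated from DIV 7 and fixed at DIV 12, with DMSO as negative control.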

[17] = CCTE_Mundy_HCI_Cortical_NOG_NeuriteCount: CCTE's Neurite Outgrowth Assay in rat cortical cells for Neurite Count, Mundy Lab (AID 2284212);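 further: cells fixed about two days after chemical exposure began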
Method in brief: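 Rat cortical primary cells; compound added 2 h post-plating, 1/10 dilution of working solution. Anti-betaIII-tubulin/AF488 ICC; ArrayScan neurite count vs DMSO.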

Measured: AC50

[CH3][Hg][Cl]
active: [1] 356 nM | [2] 275 nM | [3] 164 nM | [4] 536 nM | [5] 3170 nM | [6] 182 nM | [7] 636 nM | [8] 283 nM | [9] 134 nM | [10] 306 nM | [11] 5000 nM | [12] 164 nM | [13] 906 nM and 968 nM | [14] 370 nM | [15] 820 nM | [16] 881 nM | [17] 493 nM
inactive: [15]
